The nature of test [1]: antimalarial activity against Dd2 strain (AID 2302;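 active means growth inhibition above 50% at the single 2 µM test dose, taken to imply half-maximal potency below 2 µM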;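 further: 0% = DMSO untreated growth and 100% = chloroquine plus artemisinin killed control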). The following applies: P. falciparum Dd2 in RBCs, LDH growth readout, 72 h; at 2 µM; stronger effect = higher value.
Test [2] in a line: HepG2 cytotoxicity, primary screen, cytotoxicity control for P. falciparum antimalarial project, cell-based, ATP luminescence (AID 2303;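 active means inhibition above 50%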;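 further: 0% = DMSO wells and 100% = digitonin-killed cells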). The following applies: HepG2 viability, 24-48 h, at 10 µM, stronger effect = higher value.
The target of test [3] is L-lactate dehydrogenase (Plasmodium falciparum (isolate CDC / Honduras)) (UniProt Q27743). Nature of the test: PfLDH activity inhibition – cell lysate, 3D7 strain, counter-screen for P. falciparum growth inhibition project (AID 2304).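 Further: 0% = vehicle and 100% = reference inhibitor.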 The conditions noted are these: P. falciparum 3D7 crude extract, LDH APAD/NBT absorbance; at 2 µM; stronger effect = higher value. On the technique in general: The purpose of a counterscreen is to sort out artefacts and off-target activity.

A short description of test [4]: inhibition of 3D7 malaria parasite growth – strain 3D7 (AID 2306).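 Further: 0% = DMSO wells and 100% = chloroquine plus artemisinin control wells.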 The following applies: P. falciparum 3D7 erythrocytic growth, LDH absorbance, 72 h; at 2 µM; stronger effect = higher value.
Test [5] has as its target Calcium-dependent protein kinase 1 (Plasmodium falciparum (isolate 3D7)) (UniProt P62344). Nature of the test: PfCDPK1 kinase inhibitors, biochemical, TCAMS library (AID 1159585; cut-off not given, nearly all actives have IC50 up to about 0.98 µM;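 further: inhibitors leave more ATP so luminescence rises with inhibition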). The following applies: recombinant PfCDPK1, Kinase-Glo ATP depletion luminescence.
Test [6] concerns the target Plasmodium falciparum protein kinase 6 (PK6, PF3D7_1337100) (UniProt Q8IDW1). The test can be described thus: PfPK6 kinase inhibitors, biochemical, TCAMS library (AID 1159586). The conditions noted are these: recombinant PfPK6, Kinase-Glo ATP depletion luminescence. (Kinase-Glo measures the ATP left after a reaction by luminescence.)
Test [7] concerns the target Protein kinase 7 (PK7), Plasmodium falciparum 3D7 (PF3D7_0213400) (UniProt Q7YTF7). The test can be described thus: inhibition of Plasmodium PK7 catalytic activity – biochemical, TCAMS antimalarial set, Kinase-Glo luminescence (AID 1159587). The conditions noted are these: recombinant PfPK7, Kinase-Glo ATP depletion luminescence.
The target in test [8] is Calcium-dependent protein kinase 4 (Plasmodium falciparum (isolate 3D7)) (UniProt Q8IBS5). Nature of the test: PfCDPK4 kinase inhibitors, biochemical, TCAMS library (AID 1159588; cut-off not given, nearly all actives have IC50 up to about 0.91 µM). The conditions noted are these: recombinant PfCDPK4, Kinase-Glo ATP depletion luminescence.

Unmarked numbers belong to inactive results. For some of these results: Results with a measured potency or affinity are listed apart. Active and inactive are the calls of the source. Unless noted, how the calls were made is not given here.

Sequence of Protein kinase 7 (PK7), Plasmodium falciparum 3D7 (PF3D7_0213400) (Q7YTF7 1-343): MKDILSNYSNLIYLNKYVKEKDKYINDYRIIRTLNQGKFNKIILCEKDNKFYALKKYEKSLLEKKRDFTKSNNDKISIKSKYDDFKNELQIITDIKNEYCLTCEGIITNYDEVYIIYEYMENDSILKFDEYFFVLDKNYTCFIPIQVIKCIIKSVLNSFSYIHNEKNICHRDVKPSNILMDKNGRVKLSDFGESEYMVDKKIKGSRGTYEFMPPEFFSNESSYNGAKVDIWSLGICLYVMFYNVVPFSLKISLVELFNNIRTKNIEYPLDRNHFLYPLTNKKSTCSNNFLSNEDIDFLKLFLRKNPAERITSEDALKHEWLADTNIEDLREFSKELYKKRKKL
Sequence of Calcium-dependent protein kinase 1 (Plasmodium falciparum (isolate 3D7)) (P62344 whole entry, looked up): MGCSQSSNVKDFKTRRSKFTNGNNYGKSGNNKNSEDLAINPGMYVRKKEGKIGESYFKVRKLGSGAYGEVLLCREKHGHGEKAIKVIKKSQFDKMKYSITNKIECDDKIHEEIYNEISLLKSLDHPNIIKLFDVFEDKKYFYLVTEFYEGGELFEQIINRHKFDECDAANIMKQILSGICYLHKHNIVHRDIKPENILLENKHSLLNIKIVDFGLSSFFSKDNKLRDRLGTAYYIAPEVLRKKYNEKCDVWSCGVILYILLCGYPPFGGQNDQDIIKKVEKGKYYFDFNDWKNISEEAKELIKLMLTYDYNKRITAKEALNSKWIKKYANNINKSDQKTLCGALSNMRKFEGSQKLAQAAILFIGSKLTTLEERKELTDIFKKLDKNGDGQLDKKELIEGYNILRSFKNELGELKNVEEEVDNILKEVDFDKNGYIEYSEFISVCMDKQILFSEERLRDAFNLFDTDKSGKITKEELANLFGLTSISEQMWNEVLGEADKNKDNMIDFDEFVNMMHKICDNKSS
Sequence of Calcium-dependent protein kinase 4 (Plasmodium falciparum (isolate 3D7)) (Q8IBS5 whole entry, looked up): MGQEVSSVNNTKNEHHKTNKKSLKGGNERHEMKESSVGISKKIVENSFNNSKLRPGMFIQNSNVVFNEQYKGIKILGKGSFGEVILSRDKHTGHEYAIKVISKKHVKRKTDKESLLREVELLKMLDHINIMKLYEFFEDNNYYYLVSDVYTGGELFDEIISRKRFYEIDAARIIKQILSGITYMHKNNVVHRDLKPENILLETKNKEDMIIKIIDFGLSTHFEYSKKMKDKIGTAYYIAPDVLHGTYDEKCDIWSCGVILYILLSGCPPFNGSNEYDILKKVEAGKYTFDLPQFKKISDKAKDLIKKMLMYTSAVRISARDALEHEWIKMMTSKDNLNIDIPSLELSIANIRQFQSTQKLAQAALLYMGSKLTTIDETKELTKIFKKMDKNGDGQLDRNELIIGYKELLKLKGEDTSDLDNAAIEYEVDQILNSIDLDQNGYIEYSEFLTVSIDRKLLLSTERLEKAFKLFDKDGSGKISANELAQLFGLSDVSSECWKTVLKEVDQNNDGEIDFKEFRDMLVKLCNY
Sequence of L-lactate dehydrogenase (Plasmodium falciparum (isolate CDC / Honduras)) (Q27743 whole entry, looked up): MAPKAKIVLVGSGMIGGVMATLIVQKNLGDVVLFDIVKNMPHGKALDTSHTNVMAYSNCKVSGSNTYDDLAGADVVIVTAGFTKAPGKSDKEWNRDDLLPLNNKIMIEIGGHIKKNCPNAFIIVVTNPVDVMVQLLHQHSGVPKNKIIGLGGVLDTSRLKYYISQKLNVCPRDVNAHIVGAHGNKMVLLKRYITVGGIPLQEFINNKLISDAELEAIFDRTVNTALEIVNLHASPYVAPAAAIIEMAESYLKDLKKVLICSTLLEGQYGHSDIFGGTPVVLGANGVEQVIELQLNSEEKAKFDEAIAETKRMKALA
Sequence of Plasmodium falciparum protein kinase 6 (PK6, PF3D7_1337100) (Q8IDW1 1-305): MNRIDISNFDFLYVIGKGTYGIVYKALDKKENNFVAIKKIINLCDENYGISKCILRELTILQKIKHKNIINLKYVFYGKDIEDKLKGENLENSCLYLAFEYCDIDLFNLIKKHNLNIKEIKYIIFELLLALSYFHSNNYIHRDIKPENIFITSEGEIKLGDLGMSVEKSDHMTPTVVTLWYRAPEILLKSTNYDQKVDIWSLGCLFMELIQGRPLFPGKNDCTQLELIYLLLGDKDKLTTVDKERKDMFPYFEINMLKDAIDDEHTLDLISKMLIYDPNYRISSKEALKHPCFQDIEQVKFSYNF

With `CCCCCCCCc1[nH]c(C)c(Br)c(=O)c1Br`, the results for the growth inhibition in test [1] and in test [4] were 95% (active) and 96% (active), respectively. The inhibition in test [2] and in test [3] was 2% each time. Also, the result in test [5], in test [6], in test [7] and in test [8] was inactive.

On to `Cc1cccc2[nH]c(-c3ccc(-c4cccc(NC(=O)Nc5ccsc5)c4)cc3)nc12`, for which the values for the growth inhibition in test [1] and in test [4] were 24% and 101% (active), respectively. Besides, the inhibition in test [2] is 24%; in test [3], 8%. Besides, the outcome in test [5], in test [6], in test [7] and in test [8] was inactive.

Take `Cc1[nH]c(C)c(-c2ccc(C(=O)c3ccc(Cl)cc3)cc2)c(=O)c1Br`: the growth inhibition was 95% (active) in test [1] and 97% (active) in test [4]. Besides, the inhibition in test [2] is 10%; in test [3], 4%. In addition, the result in test [5], in test [6], in test [7] and in test [8] was inactive.

With `Cc1cnn(-c2cccc(C(=O)NC3CCC(CCN4CCc5ccc(C#N)cc5CC4)CC3)c2)c1` (stereo not given), the figures for the growth inhibition in test [1] and in test [4] were 48% and 94% (active), respectively. Besides, the inhibition in test [2] is 24%; in test [3] it was -9%. The outcome in test [5], in test [6], in test [7] and in test [8] was inactive.

As to `O=C(/C=C/c1c[nH]c2ccccc12)NCCCCCN1CCC(c2c[nH]c3ccccc23)CC1`, the growth inhibition in test [1] was 0%; in test [4], 96% (active). The inhibition is 20% in test [2] and 5% in test [3]. Besides, the outcome in test [5], in test [6], in test [7] and in test [8] was inactive.

Turning to `FC(F)(F)c1cccc(Nc2nc(-c3ccccc3)nc3ncccc23)c1`, the growth inhibition in test [1] and in test [4] was 97% (active) each time. The inhibition was 17% in test [2] and -1% in test [3]. In addition, the outcome in test [5], in test [6], in test [7] and in test [8] was inactive.

As for `Cc1ccc(O)cc1Nc1ccnc2ccc(C(C)(C)C)cc12`, the growth inhibition in test [1] and in test [4] was 100% (active) throughout. For the same compound, the results for the inhibition in test [2] and in test [3] were 6% and 3%, respectively. In addition, the outcome in test [5], in test [6], in test [7] and in test [8] was inactive.

Consider `Cc1cccc(OCCCCON2C(N)=NC(N)=NC2(C)C)c1C`, for which the growth inhibition is 95% (active) in test [1] and 97% (active) in test [4]. In addition, the inhibition is 65% (active) in test [2] and -3% in test [3]. Further, the result in test [5], in test [6], in test [7] and in test [8] was inactive.

For the compound `COc1cc2nc(-c3ccc(Br)cc3)cc(N)c2cc1OC`, the growth inhibition in test [1] was 69% (active); in test [4], 98% (active). In addition, the inhibition in test [2] is 90% (active); in test [3], -3%. For the same compound, the outcome in test [5], in test [6], in test [7] and in test [8] was inactive.

On to `CCCCc1cc(NCc2ccncc2)nc(Nc2ccc(OC)cc2)n1`, for which the growth inhibition in test [1] is 22%; in test [4], 93% (active). For the same compound, the figures for the inhibition in test [2] and in test [3] were 11% and 0%, respectively. Also, the result in test [5], in test [6], in test [7] and in test [8] was inactive.

Turning to `Cc1cc(NN=Cc2ccc(Cl)cc2)c2cc(F)ccc2n1`, the growth inhibition in test [1] was 98% (active); in test [4], 101% (active). The inhibition in test [2] was 6%; in test [3], 2%. Moreover, the outcome in test [5], in test [6], in test [7] and in test [8] was inactive.

For the compound `CS(=O)(=O)NCCCNCc1ccc(-c2cccc(-c3nc4ccc(F)cc4[nH]3)c2)cc1`, the growth inhibition in test [1] is 1%; in test [4], 98% (active). Also, the inhibition in test [2] was 15%; in test [3] it was 5%. In addition, the result in test [5], in test [6], in test [7] and in test [8] was inactive.

On to `COc1cc(Cc2cnc(N)nc2N)cc(OC)c1OCCNC(=O)[C@@H](N)CCC(=O)O`, for which the growth inhibition is -4% in test [1] and 96% (active) in test [4]. Further, the inhibition in test [2] is -1%; in test [3] it was -6%. The result in test [5], in test [6], in test [7] and in test [8] was inactive.

Take `O=C(Cc1cccs1)NCC(c1ccccc1Cl)c1c[nH]c2ccccc12` (stereo not given): the growth inhibition is 56% (active) in test [1] and 91% (active) in test [4]. The inhibition in test [2] is 12%; in test [3], 1%. The result in test [5], in test [6], in test [7] and in test [8] was inactive.

As for `Oc1ccc(CCNc2nc(NCCCOc3ccccc3-c3ccc(C(F)(F)F)cc3)nc(N3CCNCC3)n2)cc1`, the results for the growth inhibition in test [1] and in test [4] were 49% and 101% (active), respectively. The inhibition in test [2] was 64% (active); in test [3], 0%. Moreover, the outcome in test [5], in test [6], in test [7] and in test [8] was inactive.

For the compound `CC(C)c1ccc(NC(=O)c2ccc(C(=O)NC3CCN(Cc4ccsc4)C3)cc2)cc1` (stereo not given), the values for the growth inhibition in test [1] and in test [4] were 28% and 82% (active), respectively. In addition, the inhibition in test [2] is 17%; in test [3], -2%. The result in test [5], in test [6], in test [7] and in test [8] was inactive.

Regarding `CCOc1ccc2c(NN=Cc3cccc(F)c3)cc(C)nc2c1`, the growth inhibition in test [1] and in test [4] was 100% (active) each time. Further, the inhibition in test [2] is 0%; in test [3] it was 7%. Besides, the result in test [5], in test [6], in test [7] and in test [8] was inactive.

Consider `COc1cccc(CC(=O)N2CCC(n3c(C)nc4ccc(F)cc43)CC2)c1`, for which the growth inhibition was 99% (active) in test [1] and 100% (active) in test [4]. Moreover, the inhibition in test [2] is -8%; in test [3], -3%. Also, the outcome in test [5], in test [6], in test [7] and in test [8] was inactive.

Consider `CN(C)CCN(C)Cc1ccc(-c2cccc(NC(=O)c3ccc(Cl)cc3)c2)cc1`, for which the growth inhibition in test [1] is 71% (active); in test [4] it was 97% (active). The inhibition in test [2] is 69% (active); in test [3] it was -5%. Besides, the result in test [5], in test [6], in test [7] and in test [8] was inactive.

Take `COc1cc(C2CCN(CCCCNC(=O)c3ccc(NC(=O)c4ccc(Cl)c(Cl)c4)cc3)CC2)ccc1OC(C)C`: the growth inhibition was 96% (active) in test [1] and 101% (active) in test [4]. In addition, the inhibition in test [2] is 45%; in test [3], -5%. In addition, the outcome in test [5], in test [6], in test [7] and in test [8] was inactive.

Broadly, the inhibition is the drop in the measured response relative to a control, in per cent.

The values above are taken from PubChem BioAssay.
